The source of these data is ChEMBL document CHEMBL3988442, “University of Dundee, Small-Polar-MMV Screening Library” (2021).

The target of assay [1] is T1, Aspartate--tRNA(Asp/Asn) ligase (Mycobacterium tuberculosis (strain ATCC 25618 / H37Rv)) (UniProt P9WFW3). Note: in the data most compounds retested in dose-response had high values.
T1 sequence (whole entry): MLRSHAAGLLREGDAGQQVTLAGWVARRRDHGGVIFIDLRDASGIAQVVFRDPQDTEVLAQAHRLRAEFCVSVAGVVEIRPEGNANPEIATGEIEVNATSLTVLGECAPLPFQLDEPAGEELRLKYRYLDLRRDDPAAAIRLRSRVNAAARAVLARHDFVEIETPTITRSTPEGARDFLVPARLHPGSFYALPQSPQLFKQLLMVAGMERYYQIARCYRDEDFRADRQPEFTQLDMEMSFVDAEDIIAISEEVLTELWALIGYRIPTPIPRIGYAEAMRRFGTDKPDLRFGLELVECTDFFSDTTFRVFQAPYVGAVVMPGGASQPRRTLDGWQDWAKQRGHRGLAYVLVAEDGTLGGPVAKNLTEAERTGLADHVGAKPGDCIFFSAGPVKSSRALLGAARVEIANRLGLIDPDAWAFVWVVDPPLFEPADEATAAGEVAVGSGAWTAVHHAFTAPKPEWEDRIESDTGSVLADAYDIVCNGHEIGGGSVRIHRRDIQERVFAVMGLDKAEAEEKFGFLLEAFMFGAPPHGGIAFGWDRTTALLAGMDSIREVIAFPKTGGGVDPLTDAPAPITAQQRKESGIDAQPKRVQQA
Description: Assay for Asp RNA synthetase-1 from Mycobacterium tuberculosis. Type of assay: functional. Further details: scale not given: direction of the effect not stated beside the values. Particulars: 30 µM.

The target of assay [2] is Shiga toxin 2 (Escherichia coli O157:H7) (UniProt P09385+P09386). Description: E. coli 0.157:H7 Shiga Toxin SOP - stx2 screening assay. Format: functional. Further details: scale not given: direction of the effect not stated beside the values. Particulars: 30 µM.

With `O=C(NCCNc1ncccn1)N1CCN(Cc2cccnc2)CC1`, the Percent Effect was 6.28% in assay [1] and -6.42% in assay [2].
On to `O=C(c1ccc2c(c1)OCO2)N1CCCSCC1CN1CCCC1` (stereo not given), for which the Percent Effect is -0.0437% in assay [1] and -5.02% in assay [2].
On the same counts, the results for `O=C(Cc1cccc(F)c1)NCCNCc1ccc2c(c1)CCO2` are -0.182% and -76.4%.
In the case of `CC(C)Nc1ccc2nc(C3CCN(C(C)C)CC3)nn2c1`, the Percent Effect in assay [1] was -0.549%; in assay [2], -8.89%.
In the case of `O=C(c1cccc(Cl)c1)N1CC[C@H]2[C@H]1CCN2CC1CCOCC1`, the Percent Effect in assay [1] was -4.93%; in assay [2], -25.2%.
On the same counts, the results for `CN(Cc1ccc2c(c1)OCCO2)C(=O)Cn1cccnc1=O` are -2.54% and -20.6%.
On the same counts, the results for `CCc1ccc(NS(=O)(=O)CC2=NC(=O)n3cccc3C2=O)cc1` are 0.755% and -77.4%.
On the same counts, the results for `CC(C)NC(=O)N1CCC2(CC(C(=O)NCc3cccnc3)=NO2)C1` (stereo not given) are 2.53% and -11.6%.
On to `Cc1ncsc1C(=O)Nc1cccc(OCC(F)F)n1`, for which the Percent Effect was -0.449% in assay [1] and 1.86% in assay [2].
On the same counts, the results for `O=S(=O)(N1CCCC1)N1CCCCC1CCc1ccccc1` (stereo not given) are 1.42% and 10.8%.
On the same counts, the results for `CN(C)C(=O)N[C@@H]1CN(Cc2ccc3c(c2)OCO3)[C@@H]2CCCO[C@@H]21` are -0.291% and -7.65%.
On the same counts, the results for `Cc1occc1C(=O)N1CCC2(CC1)C(c1cnn(C)c1)CC(=O)N2C` (stereo not given) are 2.49% and -8.78%.
Take `C=C(Cl)CN1CCC(C(=O)c2cc(F)ccc2F)CC1`: the Percent Effect in assay [1] was -0.256%; in assay [2], 18.4%.
For the compound `CCN1CCN(C(=O)NCCOc2ccc3c(c2)OCO3)CC1`, the figures for the Percent Effect in assay [1] and in assay [2] were -4.65% and -50%, respectively.
On the same counts, the results for `Cc1ccccc1C(=O)N1CCOC2(CNCCOC2)C1` (stereo not given) are -0.279% and -0.428%.
On the same counts, the results for `O=C(c1csc(Br)c1)N1CCCC(n2ccnc2)C1` (stereo not given) are -1.27% and -53.5%.
On the same counts, the results for `COc1ccc(CC(=O)NC2(C)CCS(=O)(=O)C2)cc1F` (stereo not given) are 4.95% and -19.1%.
For the compound `Cc1nc(-c2ccc(C(=O)O)cc2)cc(C2CCN(C(C)C)C2)n1` (stereo not given), the values for the Percent Effect in assay [1] and in assay [2] were 2.34% and -5.82%, respectively.
On the same counts, the results for `Cn1cc(C2CCCN2C(=O)c2ccc(Br)o2)cn1` (stereo not given) are -1.8% and 28.5%.
On to `COc1ccc(-c2cnc(CN3CCn4c(C)nnc4C3)o2)cc1`, for which the figures for the Percent Effect in assay [1] and in assay [2] were 0.144% and -27.2%, respectively.
On the same counts, the results for `CN(Cc1ccsc1)C(=O)CN1CCCC1Cn1cccn1` (stereo not given) are 2.25% and -9.42%.
On to `CN1CCOC(CNCc2coc(-c3cccs3)n2)C1` (stereo not given), for which the Percent Effect in assay [1] was 3.28%; in assay [2], -17.6%.
On the same counts, the results for `CN1CCN(c2ncccc2CNc2ncccc2C#N)CC1` are 3.68% and 2.01%.
With `O=C(c1ccc[nH]1)N1CCn2cc(CN3CCCC3)nc2C1`, the Percent Effect in assay [1] is -2.37%; in assay [2], 0.78%.
On the same counts, the results for `Cc1nc(NCCc2ccc(Cl)cc2)cc(C(=O)N2CCOCC2)n1` are 12.1% and -64.7%.
On the same counts, the results for `Cn1ccc(C(=O)N2CCC(Cc3cnc4[nH]ccc4c3)CC2)n1` are 0.283% and 19.7%.
On the same counts, the results for `Cn1ncc2c(=O)[nH]c(CN(Cc3ccco3)C3CCCC3)nc21` are -7.5% and -31.6%.
`Cc1cc2c(=O)n3c(nc2s1)CCN(C(=O)c1ccncc1)CC3`: the results for the Percent Effect in assay [1] and in assay [2] were 0.789% and 3.16%, respectively.
`CCc1cnc(CN2CCC(N(C)Cc3noc(C4CC4)n3)C2)o1` (stereo not given): the Percent Effect in assay [1] is -1.09%; in assay [2], -33.4%.
On the same counts, the results for `Cc1nc(C2CCCN2CCCS(=O)(=O)N(C)C)no1` (stereo not given) are -1.34% and -7.71%.
For the compound `O=C(C(CNCc1ccsc1)c1ccccc1)N1CCOCC1` (stereo not given), the Percent Effect in assay [1] is 4.13%; in assay [2], -22.6%.
`CCC1CN(Cc2ccccc2)CCN1Cc1nnc(C2CCC2)o1` (stereo not given): the Percent Effect in assay [1] was -4.92%; in assay [2], -9.86%.
On the same counts, the results for `CCc1noc(CNc2cc(F)ccc2OCC2CCCO2)n1` (stereo not given) are 0.569% and -4.24%.
On the same counts, the results for `Cc1ncc(CNC(=O)Cc2ccc(Cl)cc2)c(C2CCCN2C)n1` (stereo not given) are 0.551% and 15.8%.
On to `Cc1ccc(C(=O)NS(=O)(=O)c2cccc3cnccc23)c(=O)[nH]1`, for which the Percent Effect in assay [1] was found to be 1.11%; in assay [2] it was 1.19%.
On the same counts, the results for `CS(=O)(=O)N1CCC(C(=O)NC(Cc2ccsc2)c2ccccn2)CC1` (stereo not given) are -1.32% and 14.7%.
On the same counts, the results for `O=C(c1ccc[nH]1)N1CCCC2(CCN(c3ccsc3)C2=O)C1` (stereo not given) are 3.37% and 3.06%.
Turning to `O=C(NCCCNC(=O)c1cccc(O)c1)Nc1ccc(F)cc1F`, the Percent Effect in assay [1] is -6.98%; in assay [2], -56%.
Take `CC(C)CN1CCC(c2nc3c([nH]2)CC(C)(C)CNC3=O)C1` (stereo not given): the Percent Effect in assay [1] is 1.44%; in assay [2] it was -12.2%.
On the same counts, the results for `COCC(=O)N1CC[C@@H]2O[C@@H](COCc3csc(C)n3)CC[C@@H]21` are 7.78% and -9.07%.
On the same counts, the results for `CC(=O)c1ccc(N2CCC(CO)(CCOc3ccccc3)CC2)nc1` are 0.327% and -31.2%.
On the same counts, the results for `CC(C)(C)c1n[nH]c(C2CN(C(=O)c3cc(C4CC4)on3)CCO2)n1` (stereo not given) are -2.16% and -1.24%.
For `COc1cc(S(=O)(=O)N2CCc3ccc(F)cc32)cc(C(=O)O)c1OC`, the Percent Effect in assay [1] was determined as 1.4%; in assay [2], 2.68%.
On the same counts, the results for `CCN(Cc1ccc2c(c1)OCO2)C(=O)CCc1c(C)nc(C)[nH]c1=O` are -2.63% and 29.9%.
On the same counts, the results for `Cc1ccc(N2CCN(C(=O)COc3ccccc3)CC2)nn1` are -1.15% and -66.5%.
On to `Cc1cnn(C2CN(Cc3nc(C(C)(C)C)no3)C2)c1`, for which the results for the Percent Effect in assay [1] and in assay [2] were -0.0303% and -32.1%, respectively.
With `COCC(=O)N1CCC(c2cc(C(F)(F)F)n3ccnc3n2)CC1`, the Percent Effect in assay [1] was -2.99%; in assay [2] it was -10.9%.
On the same counts, the results for `CC(C)NC(=O)[C@@H]1CCO[C@@H]2CCN(c3ncccn3)C[C@H]21` are 4.69% and -19.4%.
On the same counts, the results for `CCC(C)NC(=O)Nc1ccc(CN2CCOC2=O)cc1` (stereo not given) are -0.167% and -47.4%.
As to `CS(=O)(=O)NCCNC(=O)C1(c2cccc(Cl)c2)CC1`, the values for the Percent Effect in assay [1] and in assay [2] were -2.17% and -2.54%, respectively.
